Source: the supplement of paper PMC11732987, “Enantioselective OTUD7B fragment discovery through chemoproteomics screening and high-throughput optimisation” (Communications Chemistry, 2025)

target: COPS5 (UniProt Q92905); experiment: log2 ratio of Biotin-Ahx-Ub-VS probe labelling (fragment/DMSO); higher = less target engagement (more negative = stronger competition), active = hit call of the paper (q ≤ 0.05, log2 ratio ≤ -1); conditions: compound concentration: 200 uM; treatment time: 3 h
Procedure: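 Competitive ABPP in HEK293T cell lysate. Lysates were treated with each chloroacetamide fragment at 200 µM for 3 h, then with Biotin-Ahx-Ub-VS (0.5 µM, 1 h), NeutrAvidin-enriched and analysed by diaPASEF LC-MS/MS. Protein LFQ was median-normalised; average log2 ratio is fragment/DMSO from an unpaired t-test (n=3 treated, n=44 DMSO). Hits: q ≤ 0.05, log2 ratio ≤ -1, unique peptides ≥ 2.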

Sequence of COPS5 (Q92905 whole entry, looked up, the tested form may be a part): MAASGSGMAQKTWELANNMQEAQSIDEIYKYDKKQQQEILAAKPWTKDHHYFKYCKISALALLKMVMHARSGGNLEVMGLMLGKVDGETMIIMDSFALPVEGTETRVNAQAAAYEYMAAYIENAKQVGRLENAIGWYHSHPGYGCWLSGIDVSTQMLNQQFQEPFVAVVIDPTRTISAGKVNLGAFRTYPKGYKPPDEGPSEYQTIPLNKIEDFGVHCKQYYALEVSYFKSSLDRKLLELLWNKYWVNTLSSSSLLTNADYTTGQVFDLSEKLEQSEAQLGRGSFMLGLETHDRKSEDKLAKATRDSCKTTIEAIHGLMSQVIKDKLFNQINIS

| SMILES | log2 ratio of Biotin-Ahx-Ub-VS probe labelling |
| --- | --- |
| O=C(CCl)NCCc1ccc(F)cc1 | 0.0919 (inactive) |
| Cl.O=C(CCl)N1CCN(Cc2ccccc2)CC1 | -0.0604 (inactive) |
| C[C@H]1CN(C(=O)CCl)CCN1C(=O)c1cnn(C)c1.Cl | -0.0598 (inactive) |
| O=C(CCl)N1CCN(c2nc3ccccc3o2)CC1 | -0.251 (inactive) |
| CNC(=O)C1CCN(C(=O)CCl)CC1 | 0.16 (inactive) |
| Cl.O=C(CCl)N1CCC(Cc2nccs2)C1 (stereo not given) | 0.114 (inactive) |
| Cl.O=C(CCl)NCCc1ncc(F)cc1F | 0.213 (inactive) |
| O=C(CCl)Nc1nc(-c2cccs2)cs1 | 0.0647 (inactive) |
| CS(=O)(=O)c1ccc(NC(=O)CCl)cc1 | 0.0438 (inactive) |
| Cc1c(NC(=O)CCl)c(=O)n(-c2ccccc2)n1C | -0.0844 (inactive) |
| Cc1n[nH]c2c1CN(C(=O)CCl)CC2 | 0.184 (inactive) |
| O=C(CCl)N1CCN2C(=O)CCC2C1 (stereo not given) | 0.141 (inactive) |
| CCC(NC(=O)CCl)c1ccc(Cl)cc1 (stereo not given) | 0.193 (inactive) |
| Cl.O=C(CCl)NCc1cc2c(nc1O)CCCC2 | -0.023 (inactive) |
| Cc1ncc2c(n1)CCN(C(=O)CCl)C2 | 0.163 (inactive) |
| CC(NC(=O)CCl)c1noc(Cc2ccccc2)n1 (stereo not given) | 0.201 (inactive) |
| O=C(CCl)N1CCc2ccccc2C(O)C1 (stereo not given) | 0.0553 (inactive) |
| O=C(CCl)NCCC1COCCO1 (stereo not given) | -0.0816 (inactive) |
| O=C(CCl)Nc1ccc(F)cc1F | -0.115 (inactive) |
| O=C(CCl)NCc1ccc(N2CCOCC2)nc1 | 0.0899 (inactive) |

| SMILES | log2 ratio of Biotin-Ahx-Ub-VS probe labelling |
| --- | --- |
| CC(=O)Nc1ccc(NC(=O)CCl)cc1 | -0.0874 (inactive) |
| CN(C(=O)CCl)c1nc2ccccc2s1 | -0.0311 (inactive) |
| Cc1n[nH]c(=O)c2c(NC(=O)CCl)oc(C)c12 | 0.0565 (inactive) |
| Cc1ccc(C)c(NC(=O)CCl)c1 | -0.0407 (inactive) |
| N#Cc1ccccc1N1CCN(C(=O)CCl)CC1 | -0.271 (inactive) |
| O=C(CCl)NCc1cccc(F)c1 | 0.17 (inactive) |
| O=C(CCl)NC1CCCCNC1=O (stereo not given) | 0.0739 (inactive) |
| COc1cccc(CN(C)C(=O)CCl)c1 | 0.0731 (inactive) |
| Cc1nnc(C(NC(=O)CCl)c2ccccc2)n1C (stereo not given) | 0.37 (inactive) |
| O=C(CCl)NCCc1cccc2ccccc12 | -0.0396 (inactive) |
| O=C(CCl)N1CCOCCC1c1ccccc1 (stereo not given) | -0.0175 (inactive) |
| O=C(CCl)NCc1ccc(N2CCOCC2)c(F)c1 | -0.0355 (inactive) |
| Cc1cccnc1NC(=O)C1CCN(C(=O)CCl)CC1.Cl | -0.025 (inactive) |
| CNC(=O)C1(NC(=O)CCl)CCCCC1 | 0.00317 (inactive) |
| Cl.O=C(CCl)N1CCn2cncc2C1 | -0.298 (inactive) |
| CN1C(=O)c2ccc(NC(=O)CCl)cc2C1=O | -0.249 (inactive) |
| Cc1ccc(CN(CCO)C(=O)CCl)cc1 | -0.141 (inactive) |
| Cc1ccccc1OCC(=O)N1CCN(C(=O)CCl)CC1 | 0.104 (inactive) |
| O=C(CCl)N1CCCCCC1c1ncon1 (stereo not given) | 0.187 (inactive) |
| O=C(CCl)N1CCC(C(O)c2ccc(F)cc2)CC1 (stereo not given) | -0.113 (inactive) |
